# PubChem BioAssay (NCI)
# This is part of a sample that, as a whole, favours compounds with a hit. Of some 83,000 tested, about 20% had one in any assay.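 Results are percent growth after 48 hours of single-concentration exposure. 100 means growth as in untreated cells, lower positive values show inhibition; negative values down to -100 show cell death.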 A number with no mark means an inactive call. Active and inactive are the calls of the source. How the source made its calls: active means growth percent below 10; inactive means the rest.
# Experiments:
# Test in all cases: NCI-60 one-dose screen, 48 h (100 = growth as untreated, 0 = no growth, -100 = all killed)
# Settings in all cases: 10 µM unless noted
# HCT-15 colon = system: HCT-15 colon
# HT29 colon = system: HT29 colon
# SNB-75 CNS = system: SNB-75 CNS
# SNB-19 CNS = system: SNB-19 CNS
# U251 CNS = system: U251 CNS
# PC-3 prostate = system: PC-3 prostate
# SK-MEL-5 melanoma = system: SK-MEL-5 melanoma
# UACC-62 melanoma = system: UACC-62 melanoma
# LOX IMVI melanoma = system: LOX IMVI melanoma
# SK-MEL-28 melanoma = system: SK-MEL-28 melanoma
Structure (SMILES),growth (HCT-15 colon),growth (HT29 colon),growth (SNB-75 CNS),growth (SNB-19 CNS),growth (U251 CNS),growth (PC-3 prostate),growth (SK-MEL-5 melanoma),growth (UACC-62 melanoma),growth (LOX IMVI melanoma),growth (SK-MEL-28 melanoma)
CN1CC(c2ccc(Br)cc2)C(C(=O)c2ccc(Br)cc2)C12C(=O)Nc1ccccc12 (stereo not given),59.5%,36%,71.9%,85.1%,82.3%,43.5%,94.2%,63.9%,79.8%,95.6%
COc1ccc(/C=C/C(c2cc(OC)c(OC)c(OC)c2)n2cncn2)cc1O (stereo not given),16.5%,41%,41%,34.2%,20.7%,23.5%,23.9%,37.5%,50.9%,59.1%
Nc1ccc(Br)cc1C(F)(F)F,106%,108%,109%,104%,109%,105%,103%,108%,99.2%,121%
Cc1nn(C)c2ncnc(N/N=C/c3cccc(O)c3O)c12,28.9%,62.5%,38.6%,19.7%,15.7%,35.9%,-41.4% (active),-8.29% (active),4.98% (active),11.4%
C#Cc1cccc(NC(=O)C2CCCCN2C(=O)CCl)c1 (stereo not given),-54.7% [8.25 µM] (active),-52.5% [8.25 µM] (active),-5.47% [8.25 µM] (active),20.1% [8.25 µM],-62.2% [8.25 µM] (active),-7.93% [8.25 µM] (active),-81.7% [8.25 µM] (active),-84.8% [8.25 µM] (active),-74.6% [8.25 µM] (active),2% [8.25 µM] (active)
O=C1Nc2ccc(Cl)cc2/C1=C/c1ccc[nH]1,34.2%,107%,114%,106%,100%,111%,77.5%,102%,95.5%,129%
CCOC(=O)C#Cc1c(C(=O)OCC)nnn1[C@@H]1O[C@H](COC)[C@@H](OC)[C@H]1OC,-12.2% (active),24.9%,72.9%,97.9%,102%,92.4%,98.3%,93.8%,67%,96.3%
Cn1c(C#N)ccc1-c1ccc(F)c(NC(=O)c2ccc(F)cc2)c1,66.6%,47.5%,71.4%,84.1%,73.4%,80.9%,75.9%,60.8%,69.8%,86.5%
CN(C)CCC(CCN(C)C)(C(=O)O)c1ccccc1,99.7%,96.6%,97.2%,101%,102%,92.7%,102%,103%,106%,105%
COc1cc2c(cc1OCCCN1CCN(C(=S)SCCC(C#N)(c3ccccc3)c3ccccc3)CC1)N=C[C@@H]1CCCN1C2=O,-89.5% (active),-89.3% (active),-91.5% (active),-44.4% (active),-95.7% (active),-34.9% (active),-100% (active),-72% (active),-100% (active),-82.6% (active)
COc1ccc(C(O)c2cc3c(N)c(C(=O)Nc4cccc5ccccc45)sc3nc2C)cc1 (stereo not given),6.45% (active),6.41% (active),32.5%,25%,20.1%,14.1%,-47.4% (active),18.6%,19.1%,57.6%
Nc1nc(C(=O)N/N=C/c2ccc(F)cc2)nn1-c1ccc(S(N)(=O)=O)cc1,108%,98.5%,83.1%,95.2%,98.4%,107%,107%,94.4%,94.1%,107%
O=C(O)CC(C(=O)O)/C(=C\c1ccccc1)c1ccccc1 (stereo not given),107%,114%,83.2%,109%,99.8%,96.6%,94.8%,101%,99.1%,103%
CCCCCCCCCCCCCCCCCCOc1ccccc1CC(=O)NCC[N+](C)(C)C,87.4%,12.5%,22.9%,12.5%,-58.5% (active),-33% (active),63.7%,42%,33.4%,80.1%
O=[N+]([O-])c1ccccc1Nc1ccc2ccccc2c1,93.5%,94.1%,62.9%,89.8%,92.7%,92.3%,98.6%,79.5%,92.5%,101%
O=C(/C=C/C12c3ccccc3C(c3ccccc31)C1C(=O)NC(=O)C12)c1ccco1 (stereo not given),21.7%,13.1%,-2.52% (active),30.9%,15.9%,31.9%,46%,30.8%,16.1%,44.3%
Clc1ccc2nn3c4ccccc4c(OCCN4CCOCC4)nc3c2c1,89.8%,95.5%,76.8%,81.1%,84.5%,92.8%,83.7%,67.6%,84.2%,110%
N#Cc1c(-c2ccccc2)nc2c(c(-c3ccccc3)nn2-c2ccccc2)c1-c1ccc(N2CCCCC2)cc1,107%,110%,84.2%,99.3%,96.8%,90.5%,99.2%,92.8%,96%,106%
Cn1cc(-c2csc(-c3cn(CCCN4CCOCC4)c4ccc(F)cc34)n2)c2cccnc21,27.1%,1.97% (active),87.1%,77.1%,51.1%,29.6%,25.1%,72.2%,26.6%,77.5%
O=C1C(Cl)=C(Nc2ccccc2)C(=O)c2ccccc21,-78.2% (active),-75.1% (active),97.8%,54.2%,-41.8% (active),39.7%,-85.3% (active),-49.8% (active),-85.5% (active),-91.9% (active)
Cc1cc(C(=O)CCCC(=O)c2cc(C)c(O)c(C)c2)cc(C)c1O,79.2%,92.3%,69.7%,88.1%,89.6%,84.1%,29.2%,96.8%,87.2%,105%
CSc1nc2ccc(C)cc2cc1/C=C1/C=C(c2ccccc2)NC1=O,57.4%,57.6%,26.4%,67.3%,16.3%,68.4%,80.4%,71.9%,45.3%,79.1%
N#C/C(=C\c1ccc(-c2cccc(Cl)c2)o1)C(=O)Nc1ncc(Cc2ccc(Cl)cc2)s1,57.6%,70.5%,-3.05% (active),77.4%,16.9%,39.5%,89.9%,43%,52.5%,66.8%
N#Cc1ccc(/C=C/c2cn(-c3ccccc3)nc2-c2cccc([N+](=O)[O-])c2)cc1,65.4%,53.2%,27.3%,21.6%,46.7%,44.3%,72.7%,77%,77.4%,66.3%
COCCn1cc(-c2nc(-c3c[nH]c4ncccc34)cs2)c2ccccc21,20.3%,50.2%,47.2%,88.6%,72%,33.2%,34.3%,64.4%,66.9%,89.4%
C#CCOc1cccc(Nc2ncnc3cc(NC(=O)CCl)ccc23)c1,-53.5% (active),-78.9% (active),-49.9% (active),-88% (active),-78.9% (active),-83.8% (active),-93.8% (active),-73.9% (active),-67.3% (active),-30.6% (active)
COc1ccccc1S(=O)(=O)Nc1ccc2c3c(cc(CCC(=O)NCCCCNc4cccc5c4C(=O)N(C4CCC(=O)NC4=O)C5=O)cc13)C(=O)N2C (stereo not given),68.4%,48.4%,-26.1% (active),7.56% (active),61.4%,3.96% (active),-33% (active),43.9%,21.4%,13.3%
